# In PubChem BioAssay AID1159580 (chemical genetic matrix, 2015):
# About 2,000 (36%) of roughly 5,500 compounds were called active. Inconclusive results (about 18%) are left out. This is one part of the list. A number with no mark means an inactive call. Cut-off read from the data, not from the text of the source: active = normalized growth mostly below about 0.91 (no sharp cut-off); inconclusive = no clear call, values can overlap the other calls; inactive = mostly above about 0.92.
# Experiment: chemical genetic growth profiling, strain panel (AID 1159580);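 note: tested at 20 µM; growth read once vehicle control cultures reached saturation at 30 °C; 1 = growth at the plate median or of vehicle wells; lower values mean less growth of the strain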
# Conditions: S. cerevisiae deletion strains, growth OD
smiles,measurement,setting,value
O=S(=O)(Nc1cc(C(F)(F)F)ccc1F)c1cc(C(F)(F)F)ccc1Cl,normalized growth,"locus YAR019C, strain CDC15, hits give low values",0.942
same,normalized growth,"locus YBL105C, strain PKC1, hits give low values",0.947
same,normalized growth,"locus YBR135W, strain CKS1, hits give low values",0.937
same,normalized growth,"locus YBR136W, strain MEC1, hits give low values",0.943
same,normalized growth,"locus YBR160W, strain CDC28, hits give low values",0.931
same,normalized growth,"locus YDL017W, strain CDC7, hits give low values",0.944
same,normalized growth,"locus YDL028C, strain MPS1, hits give low values",0.941
same,normalized growth,"locus YDL101C, strain DUN1, hits give low values",0.969
same,normalized growth,"locus YDL108W, strain KIN28, hits give low values",0.949
same,normalized growth,"locus YDL132W, strain cdc53, hits give low values",0.945
same,normalized growth,"locus YDL214C, strain PRR2, hits give low values",0.905
same,normalized growth,"locus YDR052C, strain DBF4, hits give low values",0.957
same,normalized growth,"locus YDR054C, strain cdc34, hits give low values",0.94
same,normalized growth,"locus YDR226W, strain ADK1, hits give low values",0.95
same,normalized growth,"locus YDR477W, strain SNF1, hits give low values",0.917
same,normalized growth,"locus YER123W, strain YCK3, hits give low values",0.868
same,normalized growth,"locus YER133W, strain GLC7, hits give low values",0.923
same,normalized growth,"locus YFL009W, strain cdc4, hits give low values",0.939
same,normalized growth,"locus YFL029C, strain CAK1, hits give low values",0.941
same,normalized growth,"locus YFR003C, strain YPI1, hits give low values",0.946
same,normalized growth,"locus YFR019W, strain FAB1, hits give low values",0.894
same,normalized growth,"locus YFR028C, strain CDC14, hits give low values",0.939
same,normalized growth,"locus YGR040W, strain KSS1, hits give low values",0.905
same,normalized growth,"locus YGR052W, strain FMP48, hits give low values",0.831
same,normalized growth,"locus YGR092W, strain DBF2, hits give low values",0.82
same,normalized growth,"locus YHR030C, strain SLT2, hits give low values",0.644 (active)
same,normalized growth,"locus YHR079C, strain IRE1, hits give low values",0.824
same,normalized growth,"locus YHR082C, strain KSP1, hits give low values",0.771
same,normalized growth,"locus YHR205W, strain SCH9, hits give low values",0.887
same,normalized growth,"locus YIL147C, strain SLN1, hits give low values",0.95
same,normalized growth,"locus YJL095W, strain BCK1, hits give low values",0.886
same,normalized growth,"locus YJL128C, strain PBS2, hits give low values",0.911
same,normalized growth,"locus YJL157C, strain FAR1, hits give low values",0.904
same,normalized growth,"locus YJR016C, strain ILV3, hits give low values",0.941
same,normalized growth,"locus YJR066W, strain TOR1 (second series), hits give low values",0.904
same,normalized growth,"locus YJR066W, strain TOR1, hits give low values",0.82
same,normalized growth,"locus YKL048C, strain ELM1, hits give low values",0.852
same,normalized growth,"locus YKL067W, strain YNK1, hits give low values",0.905
same,normalized growth,"locus YKL101W, strain HSL1, hits give low values",0.88
same,normalized growth,"locus YKL193C, strain SDS22, hits give low values",0.938
same,normalized growth,"locus YKL203C, strain TOR2, hits give low values",0.933
same,normalized growth,"locus YLR113W, strain HOG1, hits give low values",0.715 (active)
same,normalized growth,"locus YLR133W, strain CKI1, hits give low values",0.902
same,normalized growth,"locus YLR403W, strain SFP1, hits give low values",0.902
same,normalized growth,"locus YML070W, strain DAK1, hits give low values",0.864
same,normalized growth,"locus YMR001C, strain CDC5, hits give low values",0.943
same,normalized growth,"locus YMR205C, strain PFK2 (second series), hits give low values",0.925
same,normalized growth,"locus YMR277W, strain FCP1, hits give low values",0.944
same,normalized growth,"locus YNL006W, strain LST8, hits give low values",0.936
same,normalized growth,"locus YNL020C, strain ARK1, hits give low values",0.882
same,normalized growth,"locus YNL161W, strain CBK1, hits give low values",0.939
same,normalized growth,"locus YNL183C, strain NPR1, hits give low values",0.808
same,normalized growth,"locus YNL207W, strain RIO2, hits give low values",0.937
same,normalized growth,"locus YNL222W, strain SSU72, hits give low values",0.938
same,normalized growth,"locus YNL307C, strain MCK1 (second series), hits give low values",0.861
same,normalized growth,"locus YOL078W, strain AVO1, hits give low values",0.935
same,normalized growth,"locus YOL136C, strain PFK27, hits give low values",0.858
same,normalized growth,"locus YOR061W, strain CKA2, hits give low values",0.908
same,normalized growth,"locus YOR119C, strain RIO1, hits give low values",0.951
same,normalized growth,"locus YOR231W, strain MKK1, hits give low values",0.817
same,normalized growth,"locus YOR329C, strain SCD5, hits give low values",0.947
same,normalized growth,"locus YPL031C, strain PHO85, hits give low values",0.881
same,normalized growth,"locus YPL153C, strain RAD53, hits give low values",0.867
same,normalized growth,"locus YPL204W, strain HRR25, hits give low values",0.876
same,normalized growth,"locus YPL209C, strain IPL1, hits give low values",0.935
same,normalized growth,"locus YPL256C, strain CLN2, hits give low values",0.694 (active)
same,normalized growth,"locus YPR025C, strain CCL1, hits give low values",0.937
same,normalized growth,"locus YPR106W, strain ISR1, hits give low values",0.929
same,normalized growth,"locus YPR111W, strain DBF20, hits give low values",0.925
same,normalized growth,"strain NNK1, hits give low values",0.934
same,normalized growth,"strain TSCII, hits give low values",0.941
NCCCC(N)(C(=O)O)C(F)F (centres undefined),normalized growth,"locus YAL040C, strain CLN3, hits give low values",0.996
same,normalized growth,"locus YCL061C, strain MRC1 (second series), hits give low values",1
same,normalized growth,"locus YDR363W, strain ESC2, hits give low values",0.981
same,normalized growth,"locus YER002W, strain NOP16, hits give low values",0.996
same,normalized growth,"locus YGR078C, strain PAC10, hits give low values",1.01
same,normalized growth,"locus YMR263W, strain SAP30, hits give low values",0.994
same,normalized growth,"locus YNL153C, strain GIM3, hits give low values",1.02
same,normalized growth,"locus YNL175C, strain NOP13, hits give low values",1
same,normalized growth,"locus YNL197C, strain WHI3, hits give low values",0.983
same,normalized growth,"locus YNL224C, strain SQS1, hits give low values",1.01
same,normalized growth,"locus YNL322C, strain KRE1, hits give low values",0.986
same,normalized growth,"locus YOR083W, strain WHI5 (second series), hits give low values",1.01
same,normalized growth,"locus YPL241C, strain CIN2, hits give low values",1
